Giardia FBPA inh = qHTS Assay for Inhibitors of Fructose-1,6-bisphosphate Aldolase from Giardia Lamblia; A8B2U2; purified Giardia FBPA; Potency, µM (series often up to 59.6 µM), without a hit: at the highest dose activity, negative = inhibition, actives largely listed as inhibitors; 0.71% of 290,000 active; AID 2451, 2010; note: potency is the fitted concentration of half-maximal effect; nearly all actives have a fitted effect of over 55% in size
Target sequence (A8B2U2 whole entry, looked up): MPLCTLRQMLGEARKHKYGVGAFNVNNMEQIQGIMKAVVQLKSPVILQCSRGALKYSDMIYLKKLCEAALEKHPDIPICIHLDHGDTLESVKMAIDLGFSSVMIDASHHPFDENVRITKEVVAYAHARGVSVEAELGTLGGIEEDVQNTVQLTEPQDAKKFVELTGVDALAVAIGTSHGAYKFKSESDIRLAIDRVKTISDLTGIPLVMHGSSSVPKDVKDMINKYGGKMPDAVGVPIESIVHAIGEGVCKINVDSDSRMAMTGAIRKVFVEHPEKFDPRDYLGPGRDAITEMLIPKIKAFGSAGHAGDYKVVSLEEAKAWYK
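40 nM FBPA preincubated 10 min at RT with compound (up to 57.5 uM final), then substrate plus GAPDH/TPI/NAD/arsenate coupling and diaphorase/resazurin added. Fluorescence read after 20 min at RT, 525/598 nm.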
Pf growth 96h = Primary qHTS for delayed death inhibitors of the malarial parasite plastid, 96 hour incubation; 6.9% of 320,000 active; P. falciparum luciferase reporter growth, 96 h; Potency, µM (top dose mostly 28.7 µM), inactives show top-dose activity change, negative = inhibition, usual class: inhibitors; note: potency is the fitted concentration of half-maximal effect
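Parasite growth measured via integrated firefly luciferase reporter in P. falciparum. Infected erythrocytes at 2% hematocrit, 0.05% parasitemia final were treated 96 hours at 37 C under 5% CO2, and luminescence was read.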
HCMV antiviral = qHTS Assay for inhibitors of the human cytomegalovirus (HCMV) | HFF cells, HCMV-luciferase reporter, 72 h; hits give low values | activity change, negative = inhibition, % at 57.5 µM | 4.5% of 410,000 active | AID 1259415, 2018; in the data active = activity change below about -60%; inconclusive = no clear call, values can overlap the other calls; inactive = above about -39%
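Cell-based, HFFs, 1000 cells/well, 16 h 37C; cpds in DMSO + HCMV-luc, MOI 1 PFU/cell; 72 h 37C; OneGlo luminescence after 5 min RT; norm. to buffer vs Salinomycin 10uM.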
Pf growth 48h = Primary qHTS for delayed death inhibitors of the malarial parasite plastid, 48 hour incubation; P. falciparum luciferase growth in erythrocytes, 48 h; AID 504832, 2011; Potency, µM (highest dose often 28.7 µM), inactives show at the top dose activity change, negative = inhibition, actives largely listed as inhibitors; 5.9% of 310,000 active; note: potency is the fitted concentration of half-maximal effect
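Luciferase-expressing parasites in RBCs, 2% Hct / 0.1% parasitemia final; RPMI 1640 + 0.5% Albumax; 37 C, 5% CO2, one generation; luminescence read-out, lower signal = inhibition.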
Sm TGR block = qHTS Assay for the Inhibitors of Schistosoma Mansoni Peroxiredoxins; Schistosoma mansoni thioredoxin glutathione reductase (TGR), Q962Y6; purified TGR, DTNB reduction, TNB absorbance 405 nm; Potency, µM (highest dose often 114 µM), for inactives: top-dose activity change, negative = inhibition, actives largely listed as inhibitors; 3% of 360,000 active; AID 485364, 2010; note: potency is the fitted concentration of half-maximal effect; nearly all actives have a fitted effect of over 60% in size
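TGR 20 nM + NADPH 100 uM (dispensed conc.), cpd preinc 15 min RT; start with NADPH (500 uM addition) then DTNB (15 mM addition). Kinetic TNB absorbance, 405 nm filter. Four-parameter Hill fit across titration.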
Starred values were filed as active, the others as inactive; ? = inconclusive; / = not tested or not shown. In the library only some 14% were active in any assay of this set; here they are far more common. Unless noted, calls come from the whole dose curve; as a rule, active = well fitted curve in the direction sought with a large enough effect; inconclusive = small, poorly fitted or top-dose-only effect, or another doubt; inactive = no such curve, though single readings can be large; an effect the other way counts as inactive or inconclusive. % is set by controls: 0 for no effect and ±100 for the full control effect.

SMILES	Giardia FBPA inh	Pf growth 96h	HCMV antiviral	Pf growth 48h	Sm TGR block
COc1ccc(/C=C/C(=O)c2ccc3ccccc3c2O)cc1CN1CCOCC1	-1%	12µM*	-21	-13%	5%
CC(CNC(=O)Cn1ccc2cc(S(=O)(=O)N3CCCCCC3)ccc21)c1ccccc1 (centres undefined)	/	/	-29	/	-4%
Nc1nc(Cl)cc(N2CCCC2)n1	-19%	7.4µM*	131	0%	9%
O=C(c1ccco1)N(Cc1cc2ccccc2[nH]c1=O)CC1CCCO1 (centres undefined)	2%	18%	-28	/	-7%
COc1ccc(Br)cc1C1C2C=CCCC2(C)C(=O)N1Cc1ccccc1 (centres undefined)	0%	/	/	/	/
CN(CC(=O)Nc1ccc(F)cc1)C(=O)CCc1ccccc1	-3%	19%	-24	1%	10%
OC(c1ccc(Cl)cc1)c1nccc2ccccc12 (centres undefined)	?	?	1	18%	5%
Brc1ccc(CN2CCCc3nc(-c4ccccc4)ccc32)cc1	/	/	-81*	/	/
COc1ccc2[nH]c(=O)c3c(c2c1)OC(C)(C)C=C3	-2%	/	-96*	-15%	0%
Cc1ccc(OCC(=O)N2N=C(c3ccncc3)CC2(O)C(F)(F)F)cc1C (centres undefined)	4%	-7%	121	?	-23%
Oc1ccc(Cl)cc1CNCc1cccc2ccccc12	/	0.93µM*	-19	0.41µM*	4%
Cn1c(=O)c(-c2ccccc2)nc2cnc(OCc3ccccc3)nc21	3%	/	/	/	/
CC1(c2nnc(Cc3ccccc3)o2)CC(c2c(Cl)cccc2Cl)=NO1 (centres undefined)	/	/	-14	/	/
Cc1nn(CC(=O)NCCCN2CCC(Cc3ccccc3)CC2)c(=O)c2cc(-c3ccccc3)nn12	/	4.1µM*	16	?	-26%
O=S(=O)(Nc1ccccn1)c1ccc(Cl)cc1	5%	/	17	0%	4%
COc1ccc(-c2oc3ncn4nc(COc5c(C)cccc5C)nc4c3c2-c2ccc(OC)cc2)cc1	/	/	13	/	7%
CC(=O)c1sc(NC(=O)COc2ccc(Br)cc2)nc1C	1%	0%	?	12%	5%
Cc1ccc(NS(=O)(=O)c2ccc3oc(=O)c4ncn(C)c4c3c2)cc1C	/	/	-14	/	0%
Cc1ccc(CNC(=O)[C@H](C)[C@H]2C[C@]2(C)[C@H](NC(=O)OCc2ccccc2)c2ccccc2)c(F)c1F	-1%	/	/	/	/
CC(=O)Nc1ccc(NC(=S)NC(=O)C2CCCC2)cc1	/	0%	38	-29%	0%
COc1ccc(O)c(C(=O)c2cnc3onc(C)c3c2)c1	0%	9.3µM*	40	?	-10%
Cc1cc(Br)cn2c(Cc3ccccc3)c(-c3ccccc3)nc12	/	/	41	/	/
COc1ccc(CC(=O)Nc2cc(S(=O)(=O)N3CCCC3)ccc2Cl)c(OC)c1	/	15µM*	-3	?	-11%
COc1ccc(C(=O)N(CC2CCCO2)C(C(=O)NCCC(C)C)c2ccc(C)cc2)cc1OC (centres undefined)	7%	31%	-17	?	-10%
C/C(=N\NC(=O)c1cc(O)ccc1O)c1cccc(NC(=O)c2ccc(Cl)cc2)c1	/	?	19	?	40µM*
COc1ccc(OC)c(-c2nn(-c3ccccc3)cc2C(=O)N2CCc3ccccc3C2)c1	/	?	-22	10µM*	-12%
Cc1ccc(CNC(=O)CCn2cc(-c3ccc(C)cc3)nc2CCN)cc1	/	?	-1	12µM*	-3%
CC1=C/C(=N\N=C2\NC(=O)C(CC(=O)Nc3ccccc3F)S2)CC(C)(C)C1 (centres undefined)	4%	0%	-65*	-16%	4%
Fc1ccc(NC(=S)Nc2cccnc2)cc1Cl	-24%	?	-18	15µM*	/
